Screening data from PubChem BioAssay.
GPR151 ag: activates the human receptor GPR151; AID 1508602; PathHunter beta-arrestin GPR151 cells, luminescence; Q8TDV0; activation, % at 11.2 µM; actives 1% (n = 650,000); in the data active = activation above about 4.9%;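 note: 0% = median of compound wells and 100% = cells with positive control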
Target sequence (Q8TDV0 whole entry, looked up): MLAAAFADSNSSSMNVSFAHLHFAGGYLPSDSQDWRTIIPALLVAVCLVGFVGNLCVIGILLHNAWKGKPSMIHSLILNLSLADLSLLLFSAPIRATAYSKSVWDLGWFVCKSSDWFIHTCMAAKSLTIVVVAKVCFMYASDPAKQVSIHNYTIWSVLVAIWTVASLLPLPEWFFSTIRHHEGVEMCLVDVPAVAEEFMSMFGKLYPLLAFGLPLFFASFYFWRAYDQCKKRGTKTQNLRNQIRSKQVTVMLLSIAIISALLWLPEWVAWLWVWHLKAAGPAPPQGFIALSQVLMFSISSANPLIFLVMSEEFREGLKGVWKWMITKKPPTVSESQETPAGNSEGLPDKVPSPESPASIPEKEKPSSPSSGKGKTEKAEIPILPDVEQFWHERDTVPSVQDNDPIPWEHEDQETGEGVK
FBW7 activator: activators of human E3 ligase FBW7; actives 0.13% (n = 650,000); normalized activity (activation), % at 26.1 µM; Q969H0; AlphaScreen FBW7–phospho-cyclin E peptide binding, activator screen; in the data active = normalized activity above about 1.9%;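 note: purified mutant Fbw7 with reduced substrate affinity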
MITF inh: blocks human microphthalmia-associated transcription factor. O75030. AlphaScreen MITF homodimerization, bead proximity signal. actives 0.91% (n = 650,000). inhibition, % at 2.6 µM. AID 1259374; in the data active = inhibition above about 50%;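 note: 0% = vehicle wells with protein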
TEAD-YAP block: TEAD-YAP interaction inhibition. HEK-TIYL cells, TEAD-Gal4/YAP UAS-luciferase luminescence. AID 1259422. actives 1.4% (n = 640,000). inhibition, % at 9.12 µM; in the data active = inhibition above about 32%;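 note: 0% = median of test compound wells and 100% = reference inhibitor wells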
MITF inh conf: human MITF inhibition, confirmation; shares compounds with MITF inh; AlphaScreen MITF homodimerization, biotin/His-MITF beads; inhibition, % at 2.6 µM; actives 16% (n = 4,700); AID 1259372;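 active = inhibition above a cutoff derived from the DMSO control wells, cut at about 28% in these data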;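 note: 0% = MITF dimer wells with DMSO only; inhibitors lower the bead chemiluminescence by keeping MITF from dimerizing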
AS interf DR: AlphaScreen optical interference, dose response counter-screen. shares compounds with MITF inh. AlphaScreen optical interference counterscreen, cell-free. IC50, µM. actives 6% (n = 480); call rule not given here
AS interf ctr: AlphaScreen optical interference, counter-screen; inhibition, % at 2.6 µM; LysRS AlphaScreen counterscreen, signal interference, triplicate; AID 1259376; shares compounds with MITF inh; actives 7.6% (n = 4,700);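 active = inhibition above a cutoff derived from the DMSO control wells, cut at about 30% in these data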
* hit, by the source's call; . = no result shown. An excerpt weighted towards active compounds, which were near 3.5% of everything screened.

SMILES	GPR151 ag	FBW7 activator	MITF inh	TEAD-YAP block	MITF inh conf	AS interf ctr	others
Cc1cccc2c1NC(C)(C)c1ssc(=Nc3cccc(Cl)c3C)c1-2	1	0	16	0	.	.
COc1ccc(CCN2C(=O)CC(N3CCN(c4ccccc4)CC3)C2=O)cc1OC (stereo unspecified)	0	0	11	-1	.	.
CC1CCCN(C(=O)C2CCN(Cc3cccc(Cl)c3)CC2)C1 (stereo unspecified)	2	1	57*	7	-1	-5
Cc1cc(C)c(NS(=O)(=O)c2ccc3c4c2CC(=O)N4CC(C)S3)c(C)c1 (stereo unspecified)	0	0	-4	4	.	.
COc1ccccc1OCCN1CCN(c2ccccc2)CC1	0	0	-1	14	.	.
COc1cc(OC)c(OC)cc1CN1CCN(CC2CC3C=CC2C3)CC1 (stereo unspecified)	1	0	57*	-4	-6	-8
COCCNCCOCCOc1cc(C)cc(C(C)C)c1	-1	0	53*	1	5	6
COC(=O)c1cccc(C(=O)Nc2ccccn2)n1	-1	0	12	11	.	.
O=c1[nH]c(N2CCCCC2)nc2c1CCN(CC1CCC=CO1)C2 (stereo unspecified)	0	0	-8	-4	.	.
CCOC(=O)N1CCN(Cc2ccc3c(c2)CN(C(=O)C2CNC(=O)C2)CCO3)CC1 (stereo unspecified)	2	0	61*	1	17	14
CCC1CN(CC(=O)N2CCc3cc(OC)c(OC)cc3C2)Cc2cc(OC)ccc2O1 (stereo unspecified)	-1	0	5	12	.	.
O=C(NCCNC(=O)c1ccccc1Br)c1ccccc1Br	-1	0	-18	-4	.	.
Cc1ccc(S(=O)(=O)c2ccc(C)c(S(N)(=O)=O)c2)cc1S(N)(=O)=O	0	0	-15	-3	.	.
COc1ccc(-c2csc(N)n2)cc1OC	1	0	12	-10	.	.
COc1cc(CNC2CCCc3ccccc32)cc(OC)c1O (stereo unspecified)	0	0	57*	18	8	18
CCOc1cc(CN2CCN(Cc3ccccc3F)CC2)ccc1OC	-1	0	65*	-7	-15	-2
CCc1ccc(N(CC(=O)N2CCC(C(N)=O)CC2)S(C)(=O)=O)cc1	0	0	7	4	.	.
COc1cccc(CN2CCN(C3CCCCCC3)CC2)c1	0	0	58*	9	6	-7
O=C(c1cccnc1)N1CCN(CC2CC=CCC2)CC1 (stereo unspecified)	0	1	71*	5	-7	-5
NC1=NC(=O)/C(=C/c2ccccc2OCc2ccccc2Cl)S1	0	1	17	-9	.	.
Cc1ccc2[nH]c(=O)c(=O)[nH]c2c1	2	0	82*	11	53*	-2	AS interf DR=>12
COCCNC(=O)C(C)n1sc2ccccc2c1=O (stereo unspecified)	0	0	-1	1	.	.
COC(=O)C(=O)Nc1nnc(C2CCCCC2)s1	-1	0	67*	-4	9	13
CS(=O)(=O)Nc1ccc(C(=O)Nc2ccccc2C(=O)NCCc2ccccc2)cc1	0	0	1	-24	.	.
COc1cc(/C=C2\SC(=Nc3ccc(F)cc3)NC2=O)cc(OC)c1OC	0	0	2	3	.	.
SMILES	GPR151 ag	FBW7 activator	MITF inh	TEAD-YAP block	MITF inh conf	AS interf ctr	others
COc1ccc(-c2cc(-c3ccccc3)nc3sc(C(=O)c4ccccc4)c(N)c23)cc1	1	0	9	9	.	.
Cc1cccc(CNC(=O)C2CC23CCN(C(=O)c2c(-c4ccccc4)noc2C)CC3)n1 (stereo unspecified)	1	0	80*	4	-1	-1
Cc1cccc(NC(=O)c2ccc(N3C(=O)C4C5C=CC(C5)C4C3=O)cc2)c1 (stereo unspecified)	1	0	76*	-16	4	10
N#Cc1cc(-c2ccnc(Nc3ccc(-c4nn[nH]n4)cc3)n2)cc(N2CCOCC2)c1	-1	1	-13	-8	.	.
C=CCc1cc(OC)ccc1OCCN(C)C	2	0	63*	13	3	10
N=C1C(c2ccccc2)=C(O)CN1c1cccc(Cl)c1	-1	0	10	1	.	.
O=C(CN1CCN(Cc2nc3ccccc3[nH]2)CC1)N1CCCc2ccccc21	-2	0	91*	9	1	24
COc1cccc(CN2CCN(S(=O)(=O)c3ccccc3[N+](=O)[O-])CC2)c1	0	0	66*	-2	9	11
CCOC(=O)C1CCN(C/C=C/c2ccccc2OC)CC1	0	0	33	3	.	.
CC1(C)C2CC=C(COCC(O)CN3CCN(Cc4ccc5c(c4)OCO5)CC3)C1C2 (stereo unspecified)	3	0	70*	4	2	2
c1ccc(CCNc2nc(Nc3ccc(N4CCOCC4)cc3)nc3nc[nH]c23)nc1	2	0	10	8	.	.
Brc1ccc(CN2CCN(c3ccccn3)CC2)o1	-1	1	52*	5	6	2
COc1ccc(CN2CCN(S(=O)(=O)c3ccc([N+](=O)[O-])cc3)CC2)cc1	0	0	53*	-2	15	15
COc1cc(CN2CCN(C(=O)c3cccc(F)c3)CC2)cc(OC)c1O	0	0	68*	-1	-3	6
COc1ccccc1NS(=O)(=O)c1cccc(S(=O)(=O)Nc2ccccc2OC)c1	-1	0	7	9	.	.
Cc1ccc(OCCn2cc(C=C3C(=O)N(C)C(=O)N(C)C3=O)c3ccccc32)cc1	0	0	6	-5	.	.
COc1ccc(C2/C(=C(/O)c3ccc(C)cc3)C(=O)C(=O)N2CC(C)O)cc1OC (stereo unspecified)	0	0	68*	5	8	-3
CCC(C)(C)NC(=O)C(OC(=O)c1ccco1)c1ccc(OC)cc1 (stereo unspecified)	1	0	12	-5	.	.
Fc1ccc(-c2cc(NCCCn3ccnc3)nc(-c3ccccn3)n2)cc1	-1	-1	56*	5	24	62*
O=C(CC12CC3CC(CC(C3)C1)C2)OCCNC(=O)c1cccnc1	2	0	-2	6	.	.
CCOC(=O)C1CCN(C(=O)c2sc3ncn(Cc4ccccc4Cl)c(=O)c3c2C)CC1	3	0	13	8	.	.
CCN(CC)CC(O)CN1CCN(S(=O)(=O)c2ccc(Cl)cc2)CC1 (stereo unspecified)	0	0	61*	6	8	7
CCOc1ccc(-n2c(SCC#N)nc3c(sc(=S)n3-c3ccc(C)cc3C)c2=O)cc1	0	0	2	8	.	.
O=C1O[C@@H]2C[C@H]3C[C@@H]2[C@@H]1[C@H]3C(=O)N1CCC(C(O)(c2ccccc2)c2ccccc2)CC1	-2	1	18	-3	.	.
O=C(c1ccccc1F)N1CCN(C2CCN(Cc3ccccc3)CC2)CC1	0	0	61*	5	9	18
CS(=O)(=O)N(CC(=O)Nc1cccc(F)c1)c1ccc2c(c1)OCO2	2	0	64*	0	-1	-3
CCOc1cc(CN2CCN(S(=O)(=O)c3ccccc3[N+](=O)[O-])CC2)ccc1OC	2	0	66*	-10	9	13
CCCCSc1nc2c(c(=O)n1-c1ccc(OC)cc1)SCC2	0	1	12	3	.	.
